Assay results taken from PubChem BioAssay (EPA / NIEHS).
Activity calls are given as the source filed them. How the source made its calls: active means hit-call score of the fitted dose curve at least 0.9, where 1 is the maximum; inactive means score below 0.9.

Assays:
Conditions in all cases: mRNA level, 48 h; actives raise or lower the signal
[1] = read-out: Peroxisomal acyl-coenzyme A oxidase 1 (ACOX1) gene, ACOX1 (gene 51); experiment: LTEA_HepaRG_ACOX1: Life Technologies and Expression Analysis (LTEA) Assay for Peroxisomal acyl-coenzyme A oxidase 1 (ACOX1) gene using HepaRG (AID 2283467)
In short: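 Measured by qRT-PCR against three housekeeping genes: ACOX1 transcript change in human HepaRG cells after 48 h dosing. Concentrations ran up to 100 uM in half-log steps. Curves were fitted bidirectionally relative to 0.5% DMSO.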

[2] = read-out: Alkaline Phosphatase, Placental (ALPP) gene, ALPP (gene 250); experiment: LTEA_HepaRG_ALPP: Life Technologies and Expression Analysis (LTEA) Assay for Alkaline Phosphatase, Placental (ALPP) gene using HepaRG (AID 2283468)
In short: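 HepaRG, 48 h plating then 48 h dosing, serum-free induction medium, 0.5% DMSO. 8 conc, half-log, max 100 uM, duplicates. Endpoint: ALPP transcript by qRT-PCR, housekeeping-normalized; gain or loss fitted vs DMSO.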

[3] = read-out: Bcl-2 (BAD) gene, BAD (gene 572); experiment: LTEA_HepaRG_BAD: Life Technologies and Expression Analysis (LTEA) Assay for Bcl-2 (BAD) gene using HepaRG (AID 2283469)
In short: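 BAD transcript change, measured by qRT-PCR against three housekeeping genes and fitted in both directions relative to 0.5% DMSO, after 48 h chemical treatment of human HepaRG liver cells at concentrations up to 100 uM.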

[4] = read-out: Bcl-2 (BAX) gene, BAX (gene 581); experiment: LTEA_HepaRG_BAX: Life Technologies and Expression Analysis (LTEA) Assay for Bcl-2 (BAX) gene using HepaRG (AID 2283470)
In short: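 HepaRG (human liver), 48 h exposure, duplicate wells. 8-pt curve, half-log from 100 uM, 0.5% DMSO. BAX transcript by TaqMan qRT-PCR; ACTB/GAPDH/POLR2A normalization; gain or loss vs DMSO baseline.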

[5] = read-out: adenosine kinase (ADK) gene, ADK (gene 132); experiment: LTEA_HepaRG_ADK: Life Technologies and Expression Analysis (LTEA) Assay for adenosine kinase (ADK) gene using HepaRG (AID 2283471)
In short: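 ADK expression quantified by qRT-PCR, normalised to three housekeeping genes, after 48 h exposure of HepaRG cells to eight concentrations (top 100 uM, half-log steps, duplicate, 0.5% DMSO). Up- or down-regulation fitted relative to vehicle.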

[6] = read-out: Alpha-fetoprotein (AFP) gene, AFP (gene 174); experiment: LTEA_HepaRG_AFP: Life Technologies and Expression Analysis (LTEA) Assay for Alpha-fetoprotein (AFP) gene using HepaRG (AID 2283472)
In short: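 HepaRG, single lot; 48 h post-plating -> serum-free induction medium; cpd 8-pt, 100 uM top, half-log, 0.5% DMSO, duplicate, 48 h. RNA -> qRT-PCR AFP, norm ACTB/GAPDH/POLR2A. Bidirectional fit vs DMSO.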

[7] = read-out: BCL2L11 (gene 10018); experiment: LTEA_HepaRG_BCL2L11: Life Technologies and Expression Analysis (LTEA) Assay for Bcl-2 (BCL2L11) gene using HepaRG (AID 2283473)
In short: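 Read-out is BCL2L11 transcript level by qRT-PCR, normalized to three housekeeping genes and fitted bidirectionally against 0.5% DMSO vehicle. HepaRG cells received chemicals for 48 h in serum-free induction medium, 100 uM down in half-log dilutions.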

[8] = read-out: Apolipoprotein A-V (APOA5) gene, APOA5 (gene 116519); experiment: LTEA_HepaRG_APOA5: Life Technologies and Expression Analysis (LTEA) Assay for Apolipoprotein A-V (APOA5) gene using HepaRG (AID 2283474)
In short: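 Readout is APOA5 transcript level by qRT-PCR on Fluidigm dynamic arrays, normalized to three housekeeping genes. HepaRG cultures received chemicals for 48 h at up to 100 uM (half-log steps, 0.5% DMSO), with gain or loss scored relative to DMSO.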

[9] = read-out: Apoptosis regulator Bcl-2 (Homo sapiens) (UniProt P10415); experiment: LTEA_HepaRG_BCL2: Life Technologies and Expression Analysis (LTEA) Assay for Bcl-2 gene using HepaRG (AID 2283475)
In short: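 HepaRG, plated 48 h then switched to serum-free induction medium; dosed 48 h, 8 conc. (max 100 uM, half-log steps), duplicate, 0.5% DMSO. Lysis in RLT, RNA isolated, TaqMan qRT-PCR for BCL2; ACTB/GAPDH/POLR2A normalisation; bidirectional fit vs DMSO.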

[10] = read-out: Bcl-2 (BID) gene, BID (gene 637); experiment: LTEA_HepaRG_BID: Life Technologies and Expression Analysis (LTEA) Assay for Bcl-2 (BID) gene using HepaRG (AID 2283476)
In short: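 Transcript levels of BID, measured by qRT-PCR and normalized to three housekeeping genes, were fitted bidirectionally against DMSO controls. Cells were HepaRG, dosed 48 h at up to 100 uM.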

[11] = read-out: Caspase-3 (Homo sapiens) (UniProt P42574); experiment: LTEA_HepaRG_CASP3: Life Technologies and Expression Analysis (LTEA) Assay for cysteine-aspartic acid protease (CASP3) using HepaRG (AID 2283477)
In short: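 Read-out is CASP3 mRNA level by TaqMan qRT-PCR in human HepaRG cells after 48 h chemical exposure. Eight half-log concentrations topping at 100 uM were tested in 0.5% DMSO; gain or loss was fitted relative to DMSO.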

[12] = read-out: Cytochrome P450 (CYP24A1), CYP24A1 (gene 1591); experiment: LTEA_HepaRG_CYP24A1: Life Technologies and Expression Analysis (LTEA) Assay for Cytochrome P450 (CYP24A1) using HepaRG (AID 2283478)
In short: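 HepaRG, 48 h chemical exposure, 8-pt half-log CRC from 100 uM, 0.5% DMSO vehicle, duplicates. Endpoint: CYP24A1 mRNA by Fluidigm TaqMan qRT-PCR, normalized ACTB/GAPDH/POLR2A; gain/loss fit vs DMSO.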

[13] = read-out: Cytochrome P450 (CYP1A2), CYP1A2 (gene 1544); experiment: LTEA_HepaRG_CYP1A2: Life Technologies and Expression Analysis (LTEA) Assay for Cytochrome P450 (CYP1A2) using HepaRG (AID 2283479)
In short: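 CYP1A2 transcript induction or loss, quantified by Fluidigm qRT-PCR against three housekeeping genes, was fitted bidirectionally against 0.5% DMSO controls. Human HepaRG cells received eight half-log concentrations from 100 uM over 48 h.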

[14] = read-out: cysteine-aspartic acid protease (CASP8), CASP8 (gene 841); experiment: LTEA_HepaRG_CASP8: Life Technologies and Expression Analysis (LTEA) Assay for cysteine-aspartic acid protease (CASP8) using HepaRG (AID 2283480)
In short: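 HepaRG, 48 h exposure, duplicate wells; 8 conc, half-log from 100 uM, 0.5% DMSO. Serum-free induction medium. CASP8 mRNA by TaqMan qRT-PCR, norm. ACTB/GAPDH/POLR2A; gain/loss fitted vs DMSO.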

[15] = read-out: Cytochrome P450 (CYP2B6), CYP2B6 (gene 1555); experiment: LTEA_HepaRG_CYP2B6: Life Technologies and Expression Analysis (LTEA) Assay for Cytochrome P450 (CYP2B6) using HepaRG (AID 2283481)
In short: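 HepaRG cells plated 48 h, switched to serum-free induction medium, then dosed 48 h (8 points, half-log from 100 uM, 0.5% DMSO). RNA isolated; CYP2B6 expression measured by qRT-PCR; gain or loss fitted relative to DMSO.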

[16] = read-out: Cytochrome P450 2C19 (Homo sapiens) (UniProt P33261); experiment: LTEA_HepaRG_CYP2C19: Life Technologies and Expression Analysis (LTEA) Assay for CYP2C19 using HepaRG (AID 2283482)
In short: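 Transcript levels of CYP2C19 were quantified by qRT-PCR after HepaRG cells were treated for 48 hours with test chemicals up to 100 uM (eight half-log concentrations, 0.5% DMSO vehicle). Gain or loss of signal was fitted relative to DMSO.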

[17] = read-out: CYP2C8 (gene 1558); experiment: LTEA_HepaRG_CYP2C8: Life Technologies and Expression Analysis (LTEA) Assay for CYP2C8 using HepaRG (AID 2283483)
In short: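 CYP2C8 mRNA induction or loss, by qRT-PCR normalized to ACTB/GAPDH/POLR2A, is read in HepaRG cells after 48 h treatment. Concentrations run from 100 uM down in half-log dilutions, with 0.5% DMSO as vehicle and baseline.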

[18] = read-out: CYP2C9 (gene 1559); experiment: LTEA_HepaRG_CYP2C9: Life Technologies and Expression Analysis (LTEA) Assay for CYP2C9 using HepaRG (AID 2283484)
In short: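 Cells plated 48 h, switched to serum-free induction medium, then treated in duplicate for 48 h at eight concentrations (max 100 uM, 0.5% DMSO). RNA then analysed by qRT-PCR for CYP2C9; curves fitted in both directions relative to DMSO.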

[19] = read-out: CYP2E1 (gene 1571); experiment: LTEA_HepaRG_CYP2E1: Life Technologies and Expression Analysis (LTEA) Assay for CYP2E1 using HepaRG (AID 2283485)
In short: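 Human liver line HepaRG, plated 48 h, then serum-free induction medium + chemical x 48 h; 8-pt CRC from 100 uM, half-log, 0.5% DMSO, n=2. Readout: CYP2E1 mRNA qRT-PCR vs ACTB/GAPDH/POLR2A; bidirectional fit vs DMSO.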

[20] = read-out: CYP4A11 (gene 1579); experiment: LTEA_HepaRG_CYP4A11: Life Technologies and Expression Analysis (LTEA) Assay for CYP4A11 using HepaRG (AID 2283486)
In short: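 HepaRG, 48 h chem exposure, 8 conc (100 uM top, half-log), 0.5% DMSO vehicle; qRT-PCR readout, housekeeping-gene normalized; bidirectional curve fit vs DMSO baseline.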

Measured: AC50

Chain of Caspase-3 (Homo sapiens) (P42574 whole entry, looked up): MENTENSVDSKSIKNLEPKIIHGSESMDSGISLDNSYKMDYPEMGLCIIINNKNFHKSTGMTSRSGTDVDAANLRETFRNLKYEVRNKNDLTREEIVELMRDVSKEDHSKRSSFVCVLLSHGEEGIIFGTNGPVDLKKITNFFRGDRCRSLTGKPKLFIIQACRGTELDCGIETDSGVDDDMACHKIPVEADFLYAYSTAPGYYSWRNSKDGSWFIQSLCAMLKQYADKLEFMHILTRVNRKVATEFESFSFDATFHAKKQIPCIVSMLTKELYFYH
Chain of Apoptosis regulator Bcl-2 (Homo sapiens) (P10415 whole entry, looked up): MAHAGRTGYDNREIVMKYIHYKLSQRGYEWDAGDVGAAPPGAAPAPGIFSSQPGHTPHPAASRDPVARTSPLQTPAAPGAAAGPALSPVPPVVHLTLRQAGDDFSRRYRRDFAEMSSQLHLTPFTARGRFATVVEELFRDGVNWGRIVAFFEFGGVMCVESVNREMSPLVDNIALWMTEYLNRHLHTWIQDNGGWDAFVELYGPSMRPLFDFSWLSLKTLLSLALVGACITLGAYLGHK
Chain of Cytochrome P450 2C19 (Homo sapiens) (P33261 whole entry, looked up): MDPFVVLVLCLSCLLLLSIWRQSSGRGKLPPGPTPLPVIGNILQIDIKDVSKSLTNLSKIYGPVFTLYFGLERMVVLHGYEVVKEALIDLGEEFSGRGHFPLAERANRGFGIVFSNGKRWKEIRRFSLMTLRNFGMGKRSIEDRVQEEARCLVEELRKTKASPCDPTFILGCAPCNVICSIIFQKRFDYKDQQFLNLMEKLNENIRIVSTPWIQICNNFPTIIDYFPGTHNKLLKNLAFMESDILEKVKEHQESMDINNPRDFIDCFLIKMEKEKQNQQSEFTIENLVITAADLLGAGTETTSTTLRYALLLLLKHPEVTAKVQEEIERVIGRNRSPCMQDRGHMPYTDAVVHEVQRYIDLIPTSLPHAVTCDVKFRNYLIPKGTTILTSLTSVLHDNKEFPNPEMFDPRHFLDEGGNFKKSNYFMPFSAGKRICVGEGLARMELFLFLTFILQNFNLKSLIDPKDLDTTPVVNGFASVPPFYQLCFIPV

O=c1ccc(=O)[nH][nH]1
active: [15] 4.2 µM | [19] 16 µM
inactive: [1] | [2] | [3] | [4] | [5] | [6] | [7] | [8] | [9] | [10] | [11] | [12] | [13] | [14] | [16] | [17] | [18] | [20]

CN(C)NC(=O)CCC(=O)O
inactive: [1] | [2] | [3] | [4] | [5] | [6] | [7] | [8] | [9] | [10] | [11] | [12] | [13] | [14] | [15] | [16] | [17] | [18] | [19] | [20]

O=C(O)c1cc(Oc2ccc(C(F)(F)F)cc2Cl)ccc1[N+](=O)[O-]
inactive: [2] | [3] | [4] | [5] | [6] | [7] | [8] | [9] | [10] | [11] | [12] | [13] | [14] | [16] | [18] | [19]
active: [1] 28.4 µM | [15] 50 µM | [17] 8.77 µM | [20] 50 µM

CCCCSP(=O)(SCCCC)SCCCC
inactive: [1] | [2] | [3] | [4] | [5] | [7] | [8] | [9] | [10] | [11] | [12] | [14] | [17] | [18]
active: [6] 50 µM | [13] 13 µM | [15] 12.5 µM | [16] 12.8 µM | [19] 63.4 µM | [20] 76.2 µM

CCOP(=O)(SC(C)CC)N1CCSC1=O (stereo not drawn)
active: [15] 2.56 µM | [19] 19.1 µM | [20] 17 µM
inactive: [1] | [2] | [3] | [4] | [5] | [6] | [7] | [8] | [9] | [10] | [11] | [12] | [13] | [14] | [16] | [17] | [18]

CC(C)[C@H](C(=O)O[C@H](C#N)c1cccc(Oc2ccccc2)c1)c1ccc(Cl)cc1
active: [6] 24.7 µM | [13] 37.3 µM | [15] 20.8 µM | [16] 34.2 µM | [19] 50 µM
inactive: [1] | [2] | [3] | [4] | [5] | [7] | [8] | [9] | [10] | [11] | [12] | [14] | [18] | [20]

CCOC(=O)COc1cc(-c2nn(C)c(OC(F)F)c2Cl)c(F)cc1Cl
inactive: [1] | [2] | [3] | [4] | [5] | [6] | [7] | [8] | [9] | [10] | [11] | [12] | [13] | [14] | [18] | [20]
active: [15] 63.5 µM | [16] 50 µM | [17] 50 µM | [19] 16.3 µM

S=C1NCCN1
active: [1] 0.232 µM | [5] 12.6 µM | [15] 10.3 µM
inactive: [2] | [3] | [4] | [6] | [7] | [8] | [9] | [10] | [11] | [12] | [13] | [14] | [16] | [17] | [18] | [19] | [20]

CCOP(=S)(OCC)Oc1cc(C)nc(C(C)C)n1
inactive: [1] | [2] | [3] | [4] | [5] | [6] | [7] | [8] | [9] | [10] | [11] | [12] | [14] | [17] | [18] | [20]
active: [13] 29.3 µM | [15] 2.5 µM | [16] 16.1 µM | [19] 9.92 µM

CC(COc1ccc(Oc2ccccc2)cc1)Oc1ccccn1 (stereo not drawn)
active: [6] 38.9 µM | [13] 13.1 µM | [19] 35.7 µM | [20] 12.5 µM
inactive: [1] | [2] | [3] | [4] | [5] | [7] | [8] | [9] | [10] | [11] | [12] | [14] | [16] | [17] | [18]

CN(C)C(=O)Nc1cccc(C(F)(F)F)c1
active: [7] 50 µM | [10] 79.3 µM | [13] 42 µM | [15] 2.55 µM | [16] 16 µM | [17] 12.1 µM | [19] 50 µM
inactive: [1] | [2] | [3] | [4] | [5] | [6] | [8] | [9] | [11] | [12] | [14] | [18] | [20]
